Experimental data published in publication PMC9838217, “Structure of SALL4 zinc finger domain reveals link between AT-rich DNA binding and Okihiro syndrome”.
Numbering of substitutions follows the chain as printed.

Molecular target: T1, SALL4 ZFC4 R900W (HT-SELEX) (Mus musculus, UniProt Q8BX22 870-940, R900W)
T1 sequence: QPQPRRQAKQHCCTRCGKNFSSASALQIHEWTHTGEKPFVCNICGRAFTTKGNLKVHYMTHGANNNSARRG
Test: HT-SELEX; high values mean tight binding
Conditions: protein: recombinant; vector His6-GST; dsDNA, one strand shown
How it was run: (§1)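 Up to 6 cycles of selection were run in triplicate. In each, purified recombinant mouse SALL4 zinc finger cluster 4 (residues 870–940, 1 µg) was incubated with library DNA (1.5 µg first cycle, 200 ng later) in 100 µl of 10 mM Tris–HCl pH 7.5, 50 mM NaCl, poly(dI-dC), DTT for 10 min at room temperature, then complexes were captured on Ni2+ beads, washed and PCR-amplified; final pools were MiSeq-sequenced and scanned for 6-mers. Binding signal is each canonical k-mer's read fraction as fold change versus the initial random library.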

Sequence | binding signal [fold-change vs cycle 0]
CAAATG | 1.17 ± 0.0524
AAACCT | 1.34 ± 0.0189
ATCCTG | 1.02 ± 0.0483
ATTGTG | 1.18 ± 0.0444
GCTTTA | 1.09 ± 0.0574
GCATAA | 1.11 ± 0.0331
CATCTC | 1.01 ± 0.0376
AATACG | 1.11 ± 0.0569
ACAAAC | 1.23 ± 0.0488
AAACGA | 1.16 ± 0.0331
AGGATG | 1.04 ± 0.0516
ACCAAT | 1.33 ± 0.0357

Molecular target: T2, SALL4 ZFC4 G921D (HT-SELEX) (Mus musculus, UniProt Q8BX22 870-940, G921D)
T2 sequence: T1 sequence with W31R, G52D
Test: HT-SELEX; high values mean tight binding
Conditions: protein: recombinant; vector His6-GST; dsDNA, one strand shown
How it was run: as §1

Sequence | binding signal [fold-change vs cycle 0]
AAGGTA | 1.42 ± 0.11
AATCAG | 1.32 ± 0.103
GAGGAA | 1.03 ± 0.0774
ACTAGG | 1.01 ± 0.0534
AGCATA | 1.26 ± 0.0447
AACTAG | 1.31 ± 0.0994
CTCTTC | 1.238 ± 0.012
AGGTAA | 1.45 ± 0.089
AAGGAT | 1.54 ± 0.145
AAGATG | 1.39 ± 0.12
CCTATA | 1.35 ± 0.0515
AATCCT | 1.47 ± 0.113
AACTGA | 1.35 ± 0.0948
GAAAAC | 1.19 ± 0.0327
ACTTCA | 1.4 ± 0.125
CATGAA | 1.36 ± 0.0809
ACATGT | 1.4 ± 0.056
AAACGA | 1.16 ± 0.0214
GATCAA | 1.36 ± 0.0523
ATGTAG | 1.34 ± 0.129
AGTCAG | 0.958 ± 0.0631
AAGGGT | 1.01 ± 0.0322
AATACC | 1.3 ± 0.0234
